Screening data deposited in PubChem BioAssay by several laboratories.
BCLXL inh – Bcl-xL (human) inhibition. Q07817. GST-Bcl-xL / FITC-Bim BH3 peptide fluorescence polarization. AID 2129. inhibition, % at 10.9 µM. 320,000 compounds, 0.7% hits;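 active means inhibition above the mean of all tested compounds plus 3 SD, cutoff set per campaign, cut at about 30% in these data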;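 further: inhibitors lower millipolarization by displacing the labeled peptide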
Target sequence (Q07817 whole entry, looked up): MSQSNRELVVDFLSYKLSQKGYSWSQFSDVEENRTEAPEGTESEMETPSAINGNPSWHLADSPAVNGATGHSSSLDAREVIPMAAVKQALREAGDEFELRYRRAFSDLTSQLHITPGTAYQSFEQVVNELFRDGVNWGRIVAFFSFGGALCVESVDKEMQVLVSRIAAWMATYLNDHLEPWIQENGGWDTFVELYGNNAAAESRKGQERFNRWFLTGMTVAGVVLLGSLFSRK
E coli Lon inh – inhibits E. coli Lon protease | P0A9M0 | purified E. coli Lon protease, fluorescence polarization | inhibition, % at 7.94 µM | 360,000 compounds, 0.42% hits; in the data active means inhibition above about 13%, passing the limit was not always enough
MCL1 BIM primary – MCL1-BIM-BH3 interaction inhibition (human) | GST-MCL1 / FITC-Bim-BH3 fluorescence polarization | Q07820 | inhibition, % at 10.9 µM | 320,000 compounds, 0.68% hits;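 active means inhibition above the mean inhibition of all tested compounds plus 3 SD, set per campaign, cut at about 40% in these data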;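 further: higher means more loss of mP so more displacement of Bim peptide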
EBV gp42 block – inhibitors of Epstein-Barr virus glycoprotein 42. Fluorescence polarization binding assay, mP read-out. inhibition, % (tested at 21.74 µM). 220,000 compounds, 0.42% hits; in the data active means inhibition above about 50%
Target sequence (Q1HVG2 whole entry, looked up): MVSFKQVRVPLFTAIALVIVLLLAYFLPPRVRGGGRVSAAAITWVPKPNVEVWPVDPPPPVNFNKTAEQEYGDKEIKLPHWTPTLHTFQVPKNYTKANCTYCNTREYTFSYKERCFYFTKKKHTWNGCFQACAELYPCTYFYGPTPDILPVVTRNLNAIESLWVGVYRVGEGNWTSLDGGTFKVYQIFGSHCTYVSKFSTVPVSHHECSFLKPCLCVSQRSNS
GLD-1 TGE inh – GLD-1-TGE RNA interaction inhibition (C. elegans). Q17339. purified GLD-1 + fluorescein TGE RNA, fluorescence polarization. inhibition, % at 5.96 µM. 320,000 compounds, 0.44% hits. AID 2280;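 active means percent inhibition above a per-plate cutoff, the plate mean of test compounds plus 3 SD, cut at about 30% in these data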
MEX-5 binding – C. elegans MEX-5 TCR-2 RNA binding activity | Q9XUB2 | MEX-5/FITC-TCR2 RNA binding, fluorescence polarization; hits give low values | activity score (negative = inhibition of binding), % at 10 µM | 300,000 compounds, 0.38% hits | AID 1832;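 active means inhibition past about -25% in most replicates, and total fluorescence under double the plate's negative control median, limit read from the data; inconclusive means replicates evenly split on the limit, or fluorescence at least double controls; inactive means too little inhibition in most replicates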
A number is an active result; 0 = inactive; ? = inconclusive; - = no result shown. A selection: hits, their analogues and other compounds. The true share with any hit is near 1.5%.

SMILES	BCLXL inh	E coli Lon inh	MCL1 BIM primary	EBV gp42 block	GLD-1 TGE inh	MEX-5 binding
Cc1cccc(N2C(=O)NC(=O)/C(=C\c3cc(C)n(-c4sc5c(c4C#N)CCCC5)c3C)C2=O)c1C	0	0	0	0	0	0
CCCN1CCc2cc(O)cc3c2[C@H]1Cc1ccc(O)c(O)c1-3	32	0	0	-	0	-82
O=C(N/N=C/C1C(=O)NC(=S)N(c2ccccc2)C1=O)c1cc(Br)c(O)c(Br)c1 (centres undefined)	0	0	0	0	0	-79
O=C(N/N=C/c1c(O)n(Cc2ccco2)c(=O)[nH]c1=O)c1ccccc1O	0	0	0	0	0	-27
O=C(N/N=C/c1c(O)n(C2CCCCC2)c(=S)[nH]c1=O)c1ccccc1	0	0	0	-	0	0
CCCn1cc2c3c(cccc31)C1CC(C)CN(C)C1C2 (centres undefined)	-	-	-	0	-	-27
CN1C(=O)NC(=O)/C(=C\c2ccc([N+](=O)[O-])o2)C1=O	39	0	0	0	0	-61
CCOC(=O)c1c(-n2c(C)cc(C=C3C(=O)NC(=O)NC3=O)c2C)sc2c1CCCC2	0	0	0	0	0	-45
COC(=O)C1=C(c2cccc(C#N)c2)C[C@@H]2CC[C@H]1N2C(=O)N1CCCC1	0	0	0	-	0	-
Cc1c2ccncc2c(C)c2c1[nH]c1ccccc12	66	0	88	113	0	0
CC(C(=O)Nc1ccc(Br)cc1C(=O)c1ccccc1)N1CCCCC1 (centres undefined)	0	24	0	0	0	0
COc1ccc(OC)c(N2C(=O)NC(=O)/C(=C\c3ccc([N+](=O)[O-])s3)C2=O)c1	0	0	0	0	0	-40
CN1C(=O)NC(=O)/C(=C/c2ccc([N+](=O)[O-])s2)C1=O	0	0	0	0	0	0
Cn1c(O)c(/C=C/C=Nc2ccccc2)c(=O)n(C)c1=S	55	0	0	0	0	0
CCN(CC)C(=O)Cn1cc(C=C2C(=O)N(C)C(=O)N(C)C2=O)c2ccccc21	0	0	0	-	0	?
COC1=CC(=O)[C@]2(C=C1OC)OC[C@@H]1Oc3c(ccc4c3C=CC(C)(C)O4)C(=O)[C@@H]12	-	-	-	-	0	-
c1ccc2c(c1)[nH]c1cnccc12	0	0	0	0	0	0
O=C1NC(=O)N(c2ccccc2)C(=O)/C1=C\c1ccc([N+](=O)[O-])o1	36	-	42	0	0	0
O=[N+]([O-])c1cc(-c2ccc([As](=O)(O)O)cc2)ccc1[As](=O)(O)O	-	-	-	0	-	-46
COc1cc2c(cc1O)C[C@H]1c3c(cc(O)c(OC)c3-2)CCN1C	0	0	0	-	0	-
COc1ccc(Cn2c(O)c(C=Nc3c(C)n(C)n(-c4ccccc4)c3=O)c(=O)[nH]c2=O)cc1	0	0	0	0	0	0
COc1ccc(C(O)(c2ccccc2)c2ccncc2)cc1 (centres undefined)	-	0	-	-	-	-
CC/C(=C\C=C\[C@@H]1C=C[C@@H]2CCC[C@H]2[C@@H]1C(=O)c1ccc[nH]1)[C@@H]1O[C@@H]([C@@H](C)C(=O)O)CC[C@@H]1C	34	-	0	0	0	?
C[C@]12CCC3C(CC[C@H]4C[C@H](OC(=O)c5cccnc5)CC[C@]34C)C1CCC2=O (some centres undefined)	-	0	-	-	0	-
COc1ccc(OC)c(N=Cc2c(O)n(Cc3ccccc3)c(=S)[nH]c2=O)c1	0	0	0	0	0	-47
SMILES	BCLXL inh	E coli Lon inh	MCL1 BIM primary	EBV gp42 block	GLD-1 TGE inh	MEX-5 binding
N#CC(C#N)=Cc1ccc(O)c(O)c1	0	0	0	-	0	-
CCc1nn(CC(=O)N2CCC3(CC2)OCCO3)c(=O)c2cc3ccccc3n12	0	0	0	-	0	0
c1ccc(N2C3C4CC(C5CCCC54)C32)cc1 (centres undefined)	-	0	-	-	-	-
CN1C(=O)C(Cc2c[nH]c3ccccc23)C(=O)N(C)C1=O	-	-	-	104	-	-
Cc1ccc2[nH]c(C)c(CCNCc3cccnc3)c2c1	0	0	0	-	0	0
Cc1cccc(N2C(=O)NC(=O)/C(=C/c3cc4c(cc3[N+](=O)[O-])OCO4)C2=O)c1	118	0	119	83	77	-69
Cc1cccc(C)c1-n1nnnc1C(c1ccnc2ccccc12)N1CCC2(CC1)C(=O)NCN2c1ccccc1 (centres undefined)	-	0	-	-	-	-
CN1C(=O)NC(=O)/C(=C/c2ccc([N+](=O)[O-])o2)C1=O	30	-	0	0	0	-43
O=[N+]([O-])c1cc([As](=O)(O)c2ccc(O)c([N+](=O)[O-])c2)ccc1O	0	0	0	0	0	0
O=C1NC(=O)C(=Cc2cc3c(cc2[N+](=O)[O-])OCO3)C(=O)N1	32	0	0	0	0	0
COc1ccc(N2C(=O)NC(=O)/C(=C\c3ccccc3[N+](=O)[O-])C2=O)cc1	0	0	0	0	0	0
C[C@@H]1CN([C@H](C)CO)C(=O)CCCn2nncc2CO[C@@H]1CN(C)C(=O)Oc1cccc2ccccc12	-	0	-	-	-	-
COC(=O)Cn1cc(C=C2C(=O)N(C)C(=O)N(C)C2=O)c2ccccc21	0	-	0	-	0	-80
O=C1NC(=O)N(c2ccccc2)C(=O)/C1=C\c1ccc([N+](=O)[O-])s1	0	-	0	0	0	-
COc1ccc(CNCCc2ccc(Cl)cc2)c(OC)c1OC	0	0	0	-	0	0
CCOC(=O)C(c1c(O)c2ccccc2oc1=O)c1c(O)c2ccccc2oc1=O	-	0	-	-	-	-
CCC(C)N1C(=O)/C(=C/c2ccc3c(c2)CCN3CCCCl)C(=O)NC1=S (centres undefined)	0	0	0	0	0	0
COc1ccc(N=Cc2c(O)n(Cc3ccccc3)c(=S)[nH]c2=O)c(OC)c1	0	0	0	90	0	-57
COc1ccc(N=Nc2c(O)[nH]c(=S)[nH]c2=O)cc1	0	0	0	0	0	0
N#CC(C#N)=Cc1ccc(-c2ccccc2)o1	0	-	0	0	0	-43
O=c1cccc2n1C[C@@H]1C[C@@H]2CN(CC(O)c2ccc([N+](=O)[O-])cc2)C1 (some centres undefined)	-	0	-	-	-	0
COC(=O)C1=C(c2ccccc2OCc2ccccc2)C[C@@H]2CC[C@H]1N2C(=O)NCCc1ccc(F)cc1	0	0	0	-	0	-
O=c1[nH]c(=O)n(-c2cccc(Cl)c2)c(O)c1/C=N/c1ccccn1	0	0	0	0	0	-29
CSc1nc(N)c(N=Nc2ccc([As](=O)(O)O)cc2)c(=O)[nH]1	0	0	0	0	0	-34
CCC(=O)[C@@H](C)[C@@H](O)[C@H](C)C[C@@H](C)C1OC(=O)C[C@@]2(O)CC=C(C)C(O2)C(C)=CCCC[C@H](O[C@H]2C[C@@H](OC(N)=O)[C@H](O)[C@@H](C)O2)C=C[C@H](C)C[C@H]1C (some centres undefined)	-	0	-	-	-	-
